PubChem BioAssay (NCI)
The panel holds about 83,000 compounds, 20% with a hit somewhere; the sample as a whole holds those more often.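 Percent growth is the endpoint: 0 to 100 indicates growth inhibition (40 means 60% inhibition), 0 means no net growth, and negative values indicate cell death.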 A number with no mark means an inactive call. Active and inactive are the calls of the source. Rule for the calls: active = growth percent below 10; inactive = the rest.

How the values were obtained:
Assay in all cases: NCI-60 one-dose screen, 48 h (100 = growth as untreated, 0 = no growth, -100 = all killed)
Conditions in all cases: 10 µM
NCI-H23 lung = system: NCI-H23 lung
NCI-H226 lung = system: NCI-H226 lung
NCI-H322M lung = system: NCI-H322M lung
HOP-62 NSCLC = system: HOP-62 NSCLC
HOP-92 NSCLC = system: HOP-92 NSCLC
NCI-H522 lung = system: NCI-H522 lung
A549/ATCC NSCLC = system: A549/ATCC NSCLC
786-0 renal = system: 786-0 renal
COLO 205 colon = system: COLO 205 colon
NCI-H460 lung = system: NCI-H460 lung

SMILES | growth (NCI-H23 lung) | growth (NCI-H226 lung) | growth (NCI-H322M lung) | growth (HOP-62 NSCLC) | growth (HOP-92 NSCLC) | growth (NCI-H522 lung) | growth (A549/ATCC NSCLC) | growth (786-0 renal) | growth (COLO 205 colon) | growth (NCI-H460 lung)
O=C(Nc1ccc(OS(=O)(=O)Cc2ccccc2)cc1)C12CC3CC(CC(C3)C1)C2 | 84.8% | 90.3% | 95.3% | 79.3% | 59.9% | 81.6% | 78.5% | 94.1% | 27.4% | 
FC(F)(F)c1ccc(-c2cnc(Cl)nc2NCc2cc(C(F)(F)F)cc(C(F)(F)F)c2)cc1 | 1.54% (active) | 7.69% (active) | 37.8% | 33.4% | -35.3% (active) | -4.24% (active) | 15.8% | 11.5% | -51.1% (active) | 
Cc1ccccc1C1=N[C@@H](Cc2ccccc2)C(=O)c2c(nc3ccccn23)N1 | 95.3% | 98.9% | 106% | 93.4% | 90.5% | 121% | 91.7% | 101% | 107% | 
CCNC(=S)NN | 93.1% | 99.1% | 78.7% | 76.2% | 87.3% | 105% | 72.5% | 99.5% | 106% | 
CCOC(=O)Nc1ccc2c(c1)C(=O)N(CCOC)c1ccccc1O2 | 52% | 77.1% | 43% | 43% | 45% | 18.4% | 44.8% | 45.3% | 13% | 
Cc1ccc2c3c(cccc13)-c1ccccc1C2=O | 86.5% | 91.1% | 92.4% | 93.6% | 108% | 67.1% | 81.8% | 99.4% | 93.9% | 
S=C(Cc1ccc(-c2ccccc2)cc1)N1CCOCC1 | 104% | 91.7% | 96% | 93.6% | 83.1% | 89.8% | 90.9% | 93.6% | 103% | 
CC(C)OCc1cc(CN2CCN(c3cccc(Cl)c3)CC2)c(O)c2ncccc12 | -44.8% (active) | 1.5% (active) | -10.6% (active) | -0.196% (active) | -35.2% (active) | -26.2% (active) | -5.68% (active) | 0.332% (active) |  | 
Cc1ccc(/C(CS(=O)(=O)c2ccc(C)cc2)=N\O)cc1 | 99.9% | 93.6% | 104% | 111% | 87.4% | 97% | 94.6% | 102% | 118% | 
O=C(COc1ccc(-c2nc3ccccc3[nH]2)cc1)N=Nc1c(O)[nH]c2ccccc12 | 106% | 116% | 96.1% | 105% | 79.8% | 94% | 106% | 96.8% | 92.4% | 
N#C/C(=C/c1cc([N+](=O)[O-])ccc1Cl)C(N)=O | 98.4% | 94.4% | 97.2% | 94.8% | 87.8% | 87.7% | 106% | 104% |  | 
O=[N+]([O-])c1ccc(-c2nc(Cl)c3c(n2)CCCC3)o1 | 88.5% | 63.6% | 102% | 64% | 85.2% | -41.3% (active) | 83% | 107% | 68.5% | 
Cc1ccc(C2C=C(c3ccc(Cl)cc3)N=C3SC=CN32)c(Br)c1 (stereo not drawn) | 85% | 55.5% | 85.5% | 96.5% | 80.6% | 80.7% | 86.3% | 93.1% | 91.1% | 
COc1ccc(-c2nc(-c3ccccc3)c(-c3ccccc3)[nH]2)cc1OC1CCCC1 | 73.1% | 88.9% | 66% | 113% | 12.6% | 36.1% |  | 78.6% | 86.3% | 
O=C(O)CNS(=O)(=O)c1ccc(OCCOc2ccc(S(=O)(=O)NCC(=O)O)cc2)cc1 |  | 100% | 97.4% | 92.8% | 104% | 88.9% | 104% | 104% |  | 109%
COc1ccc(/C=C(\c2cc(OC)c(OC)c(OC)c2)c2nnc(-c3cccs3)o2)cc1 | 76.1% | 92.5% | 82.7% | 41.3% | 34.8% | 43.7% | 77.5% | 48.9% | 112% | 

SMILES | growth (NCI-H23 lung) | growth (NCI-H226 lung) | growth (NCI-H322M lung) | growth (HOP-62 NSCLC) | growth (HOP-92 NSCLC) | growth (NCI-H522 lung) | growth (A549/ATCC NSCLC) | growth (786-0 renal) | growth (COLO 205 colon) | growth (NCI-H460 lung)
CCOC(=O)Cn1nnc(-c2ccc(OCc3ccccc3F)cc2)n1 | 89% | 103% | 98.7% | 87.1% | 75.5% | 52.3% |  | 97.2% | 103% | 
C[N+]1=C(/C=C/c2ccc(I)cc2)C(C)(C)c2ccccc21 | 82% | 104% | 89.1% | 108% | 65% | 68.8% | 109% | 97.4% | 95% | 
COCCNCC(O)Cn1c2ccc(Cl)cc2c2cc(Cl)ccc21 (stereo not drawn) | -36.8% (active) | 43.1% | -20.1% (active) | 17% | 135% | -62.8% (active) | -10.2% (active) | 21.9% | -67.9% (active) | 
Cc1cc(C)c2c(Nc3ncnc4c3sc3nc(C)cc(C)c34)n[nH]c2n1 | 98.6% | 93.8% | 111% | 95% | 102% | 96.9% | 102% | 106% | 109% | 
COc1cc(OC)cc(N2CCN(C(=O)Nc3nc4cc(F)ccc4nc3OC)CC2)c1 | 20.4% | 43.3% | 29.3% | 34.7% | 39.8% | -3.96% (active) | 19.8% | 15% | -65.4% (active) | 
CCCCNC(=O)Oc1ccc(/C(=C(\C)c2ccc(OC)cc2)c2ccc(OCCN3CCCCC3)cc2)cc1 | 68.4% | 96.5% | 87.6% | 69.1% | 47.2% | 74% | 47.5% | 17.1% | -7.56% (active) | 
CC(=O)c1ccc(NCn2nc(-c3ccc(Cl)cc3)oc2=S)cc1 | 104% | 106% | 110% | 69.9% | 104% | 92% |  | 105% | 107% | 
CC(=O)N(O)c1ccc(/C=C/c2ccccc2)cc1 |  | -20.6% (active) | 29.4% | 42.7% | -5.13% (active) | 68.3% | 25.6% | 19.9% | 46.5% | 8.15% (active)
C=CCn1ccc(=O)nc1SC | 107% | 112% | 111% | 97.1% | 97.3% | 100% | 111% | 101% | 106% | 
CC(C)=C1CCC(C)C/C1=N\N=C(N)N (stereo not drawn) |  | 97.9% | 97.1% | 101% | 85.8% | 90.8% | 91.8% | 93.3% | 108% | 102%
CCCCN(CCCC)c1ccc(C(=NC(C)CCCN(CC)CC)c2ccc(N(C)C)cc2)cc1 (stereo not drawn) |  | -34.9% (active) | -14.2% (active) | -80.4% (active) | -45.5% (active) | -66.8% (active) | -16.4% (active) | -86.4% (active) | -88.4% (active) | -76.9% (active)
C[C@H](NC(=O)[C@@H]1CSSC[C@@H](NC(=O)Cc2nc3ccccc3cc2O)C(=O)NCC(=O)N1C)c1ccccc1 |  | 104% | 105% | 90.2% | 116% | 88.3% | 90.5% | 114% | 89.7% | 94.2%
CN(C1c2ccccc2Oc2ccccc21)S(=O)(=O)c1cc(Cl)ccc1Cl |  | 62.7% | 78.4% | 48.6% | 34.8% | 3.68% (active) | 52.4% | 64.1% | 53% | 34.5%
COc1ccc2oc(=O)cc(C(c3ccc[nH]3)c3ccc[nH]3)c2c1 |  | 7.92% (active) | 27.7% | 4.73% (active) | 32.6% | -23.1% (active) | -7.88% (active) | 17.2% | -71.5% (active) | 4.57% (active)
CC(C)C[C@H](NC(=O)CCn1ccc2ccccc2c1=O)B(O)O |  | -16.2% (active) | 91% | 82.7% | 90.1% | 19.9% | 58% | 48.5% | 48.7% | 93.8%
